The text below walks through data of PubChem BioAssay (NCI).

Among the test systems are SK-MEL-2 melanoma; EKVX NSCLC; SN12C renal; UO-31 renal; TK-10 renal; ACHN renal; CAKI-1 renal; A498 renal; CCRF-CEM leukemia; MOLT-4 leukemia; RPMI-8226 leukemia; OVCAR-8 ovarian; OVCAR-5 ovarian; OVCAR-4 ovarian; SK-OV-3 ovarian; IGROV1 ovarian; OVCAR-3 ovarian; HS 578T breast; NCI/ADR-RES ovarian.
Holding throughout (test): NCI-60 one-dose screen, 48 h (100 = growth as untreated, 0 = no growth, -100 = all killed)
What all share (details): 10 µM unless noted

Each structure is given as a SMILES string. Compounds without any hit were thinned out: in the full panel of roughly 83,000, 20% have a hit.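 Compound tested at a single concentration for 48 hours in 96-well plates; a percent growth value below 10 was scored as active.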 A number with no mark means an inactive call. Calls of active or inactive are those of the source.

Take `CCc1ccc2nc(NC(=O)Cc3csc(NC(=O)c4ccco4)n3)sc2c1`: the growth in the assay on SK-MEL-2 melanoma was 67.9%; in the assay on EKVX NSCLC, 81.7%; in the assay on SN12C renal it was 79.4%; with UO-31 renal, 60.5%; in the assay on TK-10 renal it was 82%; in the assay on ACHN renal, 57.2%. The growth was 60.1% with CAKI-1 renal; 83.9% in the assay with A498 renal; 87.2% in the assay on CCRF-CEM leukemia; 39.9% in the assay on MOLT-4 leukemia; 55.8% with RPMI-8226 leukemia; 43.3% with OVCAR-8 ovarian. In addition, the growth in the assay with OVCAR-5 ovarian was 83.1%; with OVCAR-4 ovarian it was 43.1%; with SK-OV-3 ovarian it was 65.1%; in the assay with IGROV1 ovarian, -9.65% (active); in the assay with OVCAR-3 ovarian, 64.1%; with HS 578T breast it was 31.4%. Also, the growth with NCI/ADR-RES ovarian is 77.5%.

`COc1cc(/C=C/c2c(C(C)=O)c(C)nc3ccccc23)cc(OC)c1OC`: the growth in the assay on SK-MEL-2 melanoma was 47.9%; with EKVX NSCLC it was 52.4%; in the assay on SN12C renal, 35.3%; with UO-31 renal, 36.7%; in the assay with TK-10 renal, 78.8%; in the assay with ACHN renal it was 37.6%. Also, the growth is 24.7% in the assay on CAKI-1 renal; -23.8% (active) with A498 renal; 21.3% in the assay with CCRF-CEM leukemia; 33.6% in the assay on MOLT-4 leukemia; 23.6% with RPMI-8226 leukemia; 52.6% with OVCAR-8 ovarian. In addition, the growth was 61.3% in the assay with OVCAR-5 ovarian; 52.7% with OVCAR-4 ovarian; 36.6% in the assay on SK-OV-3 ovarian; 32% in the assay on IGROV1 ovarian; 15.1% with OVCAR-3 ovarian; -16.7% (active) with HS 578T breast. Further, in the assay with NCI/ADR-RES ovarian, the growth was 23.1%.

For `CCN1C(=O)N(CC)C2Nn3c(s/c(=C4\C(=O)N(CC(C)C)c5ccccc54)c3=O)=NC21` (configuration not stated), the growth in the assay on SK-MEL-2 melanoma was 66.4%; in the assay with EKVX NSCLC, 63.8%; in the assay with SN12C renal, 48.9%; in the assay with UO-31 renal, 49.8%; with TK-10 renal, 13.1%; in the assay on ACHN renal, 52.5%. Also, the growth was 34.1% with CAKI-1 renal; -6.38% (active) in the assay on A498 renal; 42.6% in the assay with CCRF-CEM leukemia; 48.7% in the assay with MOLT-4 leukemia; 50.6% in the assay with RPMI-8226 leukemia; 44.7% in the assay with OVCAR-8 ovarian. Further, the growth in the assay on OVCAR-5 ovarian was 52.5%; in the assay with OVCAR-4 ovarian, 56.5%; in the assay with SK-OV-3 ovarian, 56.2%; in the assay with IGROV1 ovarian, 47.9%; in the assay on OVCAR-3 ovarian it was 21.5%; in the assay on HS 578T breast, 40.5%. Further, the growth in the assay on NCI/ADR-RES ovarian was 11.3%.

Turning to `COc1ccc(-c2c(C(=O)NS(C)(=O)=O)n(Cc3cccc(C(F)(F)F)c3)c3ccccc23)cc1`, the growth in the assay with SK-MEL-2 melanoma is 101%; in the assay with EKVX NSCLC, 91%; in the assay on SN12C renal, 85.2%; with UO-31 renal, 73%; with TK-10 renal it was 105%; in the assay on ACHN renal it was 91.8%. The growth in the assay with CAKI-1 renal is 80.1%; with A498 renal it was 80.1%; with CCRF-CEM leukemia, 75.5%; in the assay on MOLT-4 leukemia it was 90.3%; with RPMI-8226 leukemia, 81.2%; in the assay with OVCAR-8 ovarian, 82.1%. Also, the growth with OVCAR-5 ovarian is 106%; in the assay on OVCAR-4 ovarian, 96.1%; in the assay with SK-OV-3 ovarian, 97.2%; with IGROV1 ovarian it was 90.7%; with OVCAR-3 ovarian, 88.5%; in the assay with HS 578T breast, 86.5%. Moreover, the growth with NCI/ADR-RES ovarian was 94.4%.

On to `CCC12CCC[N+]3([O-])CCC4(C(=Nc5ccccc54)C(O)(C(=O)OC)C1)C23` (configuration not stated), for which the growth is 121% in the assay with SK-MEL-2 melanoma; 101% in the assay on EKVX NSCLC; 99.9% in the assay with SN12C renal; 87.6% in the assay on UO-31 renal; 113% in the assay with TK-10 renal; 102% with ACHN renal. Moreover, the growth with CAKI-1 renal was 103%; with A498 renal it was 108%; with CCRF-CEM leukemia it was 99.9%; in the assay on MOLT-4 leukemia, 98.2%; in the assay on RPMI-8226 leukemia, 99.9%; in the assay on OVCAR-8 ovarian it was 102%. For the same compound, the growth in the assay with OVCAR-5 ovarian is 93.6%; with OVCAR-4 ovarian, 106%; with SK-OV-3 ovarian, 103%; with IGROV1 ovarian, 138%; with OVCAR-3 ovarian it was 106%; in the assay with HS 578T breast, 92.7%. In addition, in the assay with NCI/ADR-RES ovarian, the growth was 103%.

In the case of `CC(=O)O.CN1[CH-]N(Cc2ccc(C#N)cc2)c2ccccc21.[Ag+]`, the growth in the assay with SK-MEL-2 melanoma is 89.8%; in the assay on EKVX NSCLC, 108%; in the assay with SN12C renal, 111%; in the assay with UO-31 renal, 97.4%; with TK-10 renal, 103%; in the assay on ACHN renal, 106%. Besides, the growth in the assay with CAKI-1 renal was 104%; in the assay on A498 renal it was 99.7%; in the assay on CCRF-CEM leukemia it was 24.7%; in the assay with MOLT-4 leukemia, 90.1%; in the assay on RPMI-8226 leukemia it was 88.8%; in the assay on OVCAR-8 ovarian, 101%. Besides, the growth in the assay on OVCAR-5 ovarian was 117%; with OVCAR-4 ovarian, 112%; in the assay with SK-OV-3 ovarian it was 120%; with IGROV1 ovarian, 111%; with OVCAR-3 ovarian, 116%; in the assay with HS 578T breast, 103%. The growth in the assay with NCI/ADR-RES ovarian is 109%.

In the case of `CN1CCN(c2ccc(-c3cc4c(Nc5ccc(F)c(Cl)c5)ncnn4c3)cn2)CC1`, the growth was 109% in the assay on SK-MEL-2 melanoma; 100% in the assay on EKVX NSCLC; 90.5% in the assay on SN12C renal; 88.2% with UO-31 renal; 76.7% in the assay on TK-10 renal; 82.6% in the assay on ACHN renal. For the same compound, the growth in the assay with CAKI-1 renal was 96.3%; with A498 renal it was 86.7%; with CCRF-CEM leukemia, 42.9%; with MOLT-4 leukemia, 93.6%; in the assay on RPMI-8226 leukemia, 3.77% (active); with OVCAR-8 ovarian, 77.1%. Also, the growth in the assay with OVCAR-5 ovarian is 97.8%; in the assay with OVCAR-4 ovarian, 88.4%; in the assay on SK-OV-3 ovarian, 110%; in the assay on IGROV1 ovarian, 89.5%; with OVCAR-3 ovarian, 98.6%; in the assay with HS 578T breast, 76.9%. Further, the growth with NCI/ADR-RES ovarian is 83.6%.

As to `COc1ccc(-c2conc2-c2ccccc2)cc1`, the growth was 41.6% in the assay with SK-MEL-2 melanoma; 52.7% in the assay with EKVX NSCLC; 33.2% in the assay on SN12C renal; 45.2% with UO-31 renal; 6.72% (active) in the assay with TK-10 renal; 36.5% with ACHN renal. The growth is 33.5% with CAKI-1 renal; -14% (active) with A498 renal; 25.7% in the assay with CCRF-CEM leukemia; 34.4% with MOLT-4 leukemia; 32.7% in the assay with RPMI-8226 leukemia; 18.1% with OVCAR-8 ovarian. Further, the growth was 27.7% in the assay with OVCAR-5 ovarian; 47.8% in the assay with OVCAR-4 ovarian; 38.2% in the assay on SK-OV-3 ovarian; 26.2% with IGROV1 ovarian; -28.5% (active) in the assay with OVCAR-3 ovarian; 7.75% (active) in the assay on HS 578T breast. Also, the growth with NCI/ADR-RES ovarian was 6.05% (active).
